The whole screen tested about 5,500 compounds, of which about 2,000 (36%) were called active. Another 18% or so got no clear call; they are omitted. Rule as the data show it: active = normalized growth mostly below about 0.91 (no sharp cut-off); inconclusive = no clear call, values can overlap the other calls; inactive = mostly above about 0.92. This is one part of the list.
Experiment: chemical genetic growth profiling, strain panel (AID 1159580);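 also: tested at 20 µM; growth read once vehicle control cultures reached saturation at 30 °C; 1 = growth at the plate median or of vehicle wells; lower values mean less growth of the strain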
Details: growth OD

Measured: normalized growth

C[C@]12C=CC(=O)C=C1CCC1C2[C@@H](O)C[C@@]2(C)C1CC[C@]2(O)C(=O)CO (stereo not given in full)
inactive: S. cerevisiae deletion strains, locus YJR075W, strain HOC1, stronger effect = lower value 0.993 | S. cerevisiae deletion strains, locus YKL009W, strain mrt4, stronger effect = lower value 0.976 | S. cerevisiae deletion strains, locus YKL068W, stronger effect = lower value 0.991 | S. cerevisiae deletion strains, locus YKL085W, strain MDH1 (second series), stronger effect = lower value 0.98 | S. cerevisiae deletion strains, locus YKL085W, strain MDH1, stronger effect = lower value 0.98 | S. cerevisiae deletion strains, locus YKL160W, strain elf1, stronger effect = lower value 0.981 | S. cerevisiae deletion strains, locus YKL190W, strain CNB1, stronger effect = lower value 0.996 | S. cerevisiae deletion strains, locus YKR001C, strain vps1, stronger effect = lower value 0.991 | S. cerevisiae deletion strains, locus YKR026C, strain gcn3, stronger effect = lower value 0.997 | S. cerevisiae deletion strains, locus YKR091W, strain srl3, stronger effect = lower value 0.999 | S. cerevisiae deletion strains, locus YLL001W, strain dnm1, stronger effect = lower value 0.978 | S. cerevisiae deletion strains, locus YLL026W, stronger effect = lower value 0.995 | S. cerevisiae deletion strains, locus YLL041C, strain sdh2, stronger effect = lower value 0.989 | S. cerevisiae deletion strains, locus YLR027C, strain aat2, stronger effect = lower value 0.995 | S. cerevisiae deletion strains, locus YLR039C, strain RIC1, stronger effect = lower value 0.974 | S. cerevisiae deletion strains, locus YLR058C, strain SHM2, stronger effect = lower value 0.994 | S. cerevisiae deletion strains, locus YLR102C, strain apc9, stronger effect = lower value 0.98 | S. cerevisiae deletion strains, locus YLR113W, strain HOG1, stronger effect = lower value 1.01 | S. cerevisiae deletion strains, locus YLR221C, strain rsa3, stronger effect = lower value 1.01 | S. cerevisiae deletion strains, locus YLR258W, strain gsy2, stronger effect = lower value 0.991 | S. cerevisiae deletion strains, locus YLR262C, strain YPT6 (second series), stronger effect = lower value 0.992 | S. cerevisiae deletion strains, locus YLR262C, strain YPT6, stronger effect = lower value 0.991 | S. cerevisiae deletion strains, locus YLR268W, strain sec22, stronger effect = lower value 0.948 | S. cerevisiae deletion strains, locus YLR320W, strain mms22, stronger effect = lower value 0.97 | S. cerevisiae deletion strains, locus YLR330W, strain CHS5, stronger effect = lower value 0.99 | S. cerevisiae deletion strains, locus YLR342W, strain FKS1 (second series), stronger effect = lower value 0.979 | S. cerevisiae deletion strains, locus YLR342W, strain FKS1, stronger effect = lower value 0.997 | S. cerevisiae deletion strains, locus YLR357W, strain rsc2, stronger effect = lower value 0.989 | S. cerevisiae deletion strains, locus YLR370C, strain arc18, stronger effect = lower value 0.988 | S. cerevisiae deletion strains, locus YLR371W, strain rom2, stronger effect = lower value 0.964 | S. cerevisiae deletion strains, locus YLR384C, strain iki3, stronger effect = lower value 0.991 | S. cerevisiae deletion strains, locus YLR418C, strain cdc73, stronger effect = lower value 0.98 | S. cerevisiae deletion strains, locus YML016C, strain PPZ1, stronger effect = lower value 0.988 | S. cerevisiae deletion strains, locus YML032C, strain rad52, stronger effect = lower value 0.972 | S. cerevisiae deletion strains, locus YML120C, strain ndi1, stronger effect = lower value 0.984 | S. cerevisiae deletion strains, locus YML124C, strain tub3, stronger effect = lower value 0.989 | S. cerevisiae deletion strains, locus YMR058W, strain fet3, stronger effect = lower value 0.996 | S. cerevisiae deletion strains, locus YMR078C, strain ctf18, stronger effect = lower value 0.974 | S. cerevisiae deletion strains, locus YMR125W, strain sto1, stronger effect = lower value 0.99 | S. cerevisiae deletion strains, locus YMR129W, stronger effect = lower value 0.993 | S. cerevisiae deletion strains, locus YMR205C, strain PFK2, stronger effect = lower value 0.998 | S. cerevisiae deletion strains, locus YMR223W, strain ubp8, stronger effect = lower value 1 | S. cerevisiae deletion strains, locus YMR231W, strain pep5, stronger effect = lower value 0.991 | S. cerevisiae deletion strains, locus YMR307W, strain GAS1, stronger effect = lower value 0.893 | S. cerevisiae deletion strains, locus YNL067W, strain RPL9B, stronger effect = lower value 1 | S. cerevisiae deletion strains, locus YNL071W, strain lat1, stronger effect = lower value 1 | S. cerevisiae deletion strains, locus YNL128W, strain TEP1, stronger effect = lower value 0.983 | S. cerevisiae deletion strains, locus YNL183C, strain NPR1, stronger effect = lower value 0.973 | S. cerevisiae deletion strains, locus YNL209W, strain ssb2, stronger effect = lower value 0.998 | S. cerevisiae deletion strains, locus YNL233W, strain BNI4, stronger effect = lower value 0.996 | S. cerevisiae deletion strains, locus YNL248C, strain rpa49, stronger effect = lower value 0.993 | S. cerevisiae deletion strains, locus YNL250W, strain rad50, stronger effect = lower value 0.967 | S. cerevisiae deletion strains, locus YNL271C, strain bni1, stronger effect = lower value 0.982 | S. cerevisiae deletion strains, locus YNL298W, strain CLA4, stronger effect = lower value 0.98 | S. cerevisiae deletion strains, locus YNL307C, strain MCK1, stronger effect = lower value 0.979 | S. cerevisiae deletion strains, locus YNL322C, strain KRE1 (second series), stronger effect = lower value 1 | S. cerevisiae deletion strains, locus YNL322C, strain KRE1, stronger effect = lower value 0.993 | S. cerevisiae deletion strains, locus YNR049C, strain mso1, stronger effect = lower value 0.995 | S. cerevisiae deletion strains, locus YNR052C, strain pop2, stronger effect = lower value 0.988 | S. cerevisiae deletion strains, locus YOL006C, strain TOP1, stronger effect = lower value 1.04 | S. cerevisiae deletion strains, locus YOL012C, strain htz1 0.96 | S. cerevisiae deletion strains, locus YOL147C, strain pex11, stronger effect = lower value 0.983 | S. cerevisiae deletion strains, locus YOR001W, strain rrp6, stronger effect = lower value 0.975 | S. cerevisiae deletion strains, locus YOR061W, strain CKA2, stronger effect = lower value 0.986 | S. cerevisiae deletion strains, locus YOR069W, strain VPS5, stronger effect = lower value 0.99 | S. cerevisiae deletion strains, locus YOR070C, strain gyp1, stronger effect = lower value 1 | S. cerevisiae deletion strains, locus YOR080W, strain dia2, stronger effect = lower value 0.997 | S. cerevisiae deletion strains, locus YOR083W, strain WHI5, stronger effect = lower value 0.973 | S. cerevisiae deletion strains, locus YOR106W, strain vam3, stronger effect = lower value 0.977 | S. cerevisiae deletion strains, locus YOR136W, strain idh2, stronger effect = lower value 0.987 | S. cerevisiae deletion strains, locus YOR144C, strain elg1, stronger effect = lower value 0.987 | S. cerevisiae deletion strains, locus YOR184W, strain ser1, stronger effect = lower value 0.978 | S. cerevisiae deletion strains, locus YOR231W, strain MKK1, stronger effect = lower value 1.01 | S. cerevisiae deletion strains, locus YOR265W, strain rbl2, stronger effect = lower value 0.996 | S. cerevisiae deletion strains, locus YOR270C, strain vph1, stronger effect = lower value 0.989 | S. cerevisiae deletion strains, locus YOR290C, strain snf2, stronger effect = lower value 0.997 | S. cerevisiae deletion strains, locus YOR316C, strain cot1, stronger effect = lower value 0.983 | S. cerevisiae deletion strains, locus YPL051W, strain arl3, stronger effect = lower value 0.995 | S. cerevisiae deletion strains, locus YPL055C, strain LGE1, stronger effect = lower value 1.01 | S. cerevisiae deletion strains, locus YPL078C, strain atp4, stronger effect = lower value 0.974 | S. cerevisiae deletion strains, locus YPL106C, strain sse1, stronger effect = lower value 1.02 | S. cerevisiae deletion strains, locus YPL240C, strain hsp82, stronger effect = lower value 1 | S. cerevisiae deletion strains, locus YPL241C, strain CIN2, stronger effect = lower value 0.993 | S. cerevisiae deletion strains, locus YPL256C, strain CLN2, stronger effect = lower value 1.02 | S. cerevisiae deletion strains, locus YPR119W, strain clb2, stronger effect = lower value 0.979 | S. cerevisiae deletion strains, locus YPR141C, strain kar3, stronger effect = lower value 0.981 | S. cerevisiae deletion strains, locus YPR163C, strain tif3, stronger effect = lower value 0.98 | S. cerevisiae deletion strains, locus YPR167C, strain met16, stronger effect = lower value 0.982 | S. cerevisiae deletion strains, strain wtn01, stronger effect = lower value 0.983 | S. cerevisiae strains, strain wild type, stronger effect = lower value 0.991
